DAX1 inh-1 – DAX1 (NR0B1) inhibitors, primary screen, cell-based, HEK293, Gal4-DAX1, luciferase luminescence; inhibition, % at 6.75 µM; HEK293 Gal4-DAX1 luciferase reporter; Nuclear receptor subfamily 0 group B member 1 (Homo sapiens), P51843; 340,000 compounds, 0.99% hits;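 active = inhibition above the mean over all tested compounds plus 3 SD, cut at about 4.2% in these data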;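 note: 0% = DAX1-transfected cells with DMSO and 100% = empty-vector control cells with DMSO; inhibition shows as a rise in luminescence from relieved DAX1 repression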
Target sequence (P51843 207-470 limits assumed): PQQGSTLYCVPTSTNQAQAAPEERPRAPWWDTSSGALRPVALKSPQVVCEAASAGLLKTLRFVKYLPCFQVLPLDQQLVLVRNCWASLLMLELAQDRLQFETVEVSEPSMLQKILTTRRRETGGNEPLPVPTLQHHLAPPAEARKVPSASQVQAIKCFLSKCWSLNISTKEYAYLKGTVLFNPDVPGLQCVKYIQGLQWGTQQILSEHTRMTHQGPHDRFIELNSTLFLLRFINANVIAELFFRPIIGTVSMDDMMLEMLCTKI
hgDAF-12 ag – H. glycines DAF-12 receptor agonists, primary screen, cell-based, luminescence, HEK293, GAL4 fusion, UAS-luciferase; Nuclear hormone receptor DAF-12 (Heterodera glycines), GAL4 fusion; HEK293 GAL4-hgDAF12 UAS-luciferase reporter, agonist luminescence; normalized to butyrate control; 370,000 compounds, 1.8% hits; activation, % at 6.8 µM; AID 687014, 2013;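 active = activation above a cutoff set at the mean of all screened compounds plus 3 SD, cut at about 10% in these data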;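 note: 0% = DMSO wells and 100% = sodium butyrate wells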
ssDAF-12 act – S. stercoralis DAF-12 nuclear receptor activators, primary screen, cell-based, luminescence, HEK293, GRIP1 co-expression, lit1-tk-luc | Nuclear hormone receptor DAF-12 (Strongyloides stercoralis) | HEK293 ssDAF-12/GRIP1 lit1-tk-luc reporter; % of 3 µM dafachronic acid response | activation, % at 6.8 µM | 370,000 compounds, 1% hits;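 active = activation above the mean over all tested compounds plus 3 SD, cut at about 0.9% in these data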;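 note: 0% = DMSO-only wells and 100% = 3 µM delta7-dafachronic acid wells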
Wee1 degr inh – Wee1 degradation inhibitors, primary screen, cell-based, HeLa, Wee1K328M-luciferase, luminescence; Wee1-like protein kinase (Homo sapiens), P30291; HeLa Luc-Wee1K328M stability; 100% = proteasome inhibitor MG132 effect; reporter increase, % at 5 µM; 220,000 compounds, 1.2% hits;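 active = activation above the mean of all tested compounds plus 3 SD, set per screening run, cut at about 8.8% in these data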;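 note: cells exposed to compound for 20 h before luminescence read; 0% = DMSO alone and 100% = MG132 at 30 µM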
hcDAF12 agonist – H. contortus DAF-12 nuclear receptor activators, primary screen, cell-based, luminescence, HEK293, lit1-tk-luc reporter; HEK293 hcDAF-12 lit1-tk-luc reporter; 0% DMSO, 100% Δ7-dafachronic acid; activation, % at 6.8 µM; 370,000 compounds, 1.4% hits; AID 652067, 2013;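 active = activation above the mean of all tested compounds plus 3 SD, cut at about 5.5% in these data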;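 note: 100% = response to 3 µM Δ7-dafachronic acid high control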
DAX1 inh-2 – DAX1 (NR0B1) inhibitors on StAR promoter, primary screen, cell-based, luminescence, SF-1 (NR5A1), full-length DAX-1; HEK293T StAR-luciferase reporter, SF-1/DAX-1 repression relief; inhibition, % at 6.8 µM; 370,000 compounds, 1.1% hits;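 active = inhibition above the mean over all tested compounds plus 3 SD, cut at about 3.6% in these data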;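 note: 0% = DAX-1 cells with DMSO and 100% = cells lacking DAX-1 with DMSO; higher inhibition means more luminescence from relief of DAX-1 repression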
Starred values were filed as active, the others as inactive; / = no result shown. The list is not random: actives were taken first. Their share in the collection is about 4.6%.

SMILES	DAX1 inh-1	hgDAF-12 ag	ssDAF-12 act	Wee1 degr inh	hcDAF12 agonist	DAX1 inh-2
Cn1c(=O)c2c(nc(N3CCN(c4ccccc4)CC3)n2CCCc2ccccc2)n(C)c1=O	0.6	-1.7	-1.0	-0.9	-0.7	0.2
O=C(CCc1nc2ccccc2c(=O)[nH]1)N1CCCc2ccccc21	0.5	2.4	1.3*	/	5.6*	1.9
Cc1cc(C)c2c(N)c(C(=O)Nc3ccccc3F)sc2n1	5.3*	10.9*	-0.8	/	1.9	1.6
Cn1c(=O)c(C(=O)NNC(=O)c2ccc(Br)cc2)c(O)c2ccccc21	4.5*	-0.4	-0.2	/	3.6	-0.3
CC(C)(C)OC(=O)N1CCN(C(=O)c2[nH]cnc2C(=O)Nc2cccc(Cl)c2)CC1	5.9*	3.8	-1.4	/	0.2	-0.3
COC(=O)[C@H](C(C)C)N1CCc2nnn(CC3CCCCC3)c2-c2ccccc2S1(=O)=O	/	-0.6	-0.8	/	-3.7	-0.1
CC(=O)Nc1ccc(S(=O)(=O)NCCC(=O)OC(C)C(=O)NC2(C#N)CCCCC2)cc1 (centres undefined)	0.1	0.1	-0.8	/	-0.8	1.2
Oc1cc(O)cc(C=Cc2ccc(O)c(O)c2)c1	/	9.8	0.1	/	4.4	4.3*
O=C(CN1CCCC1)Nc1ccc(-c2nc3cc(NC(=O)CN4CCCC4)ccc3o2)cc1	5.8*	5.6	-1.6	0.2	2.2	-0.2
S=C(NCCc1ccccc1)N1CCC2CC1c1cc(-c3ccc4c(c3)OCO4)ccc12 (centres undefined)	/	1.1	-0.9	/	-0.4	1.0
COc1cc(/C=N/Nc2cccc3cccnc23)cc(OC)c1O	-0.9	13.0*	-0.9	2.0	-0.3	-0.2
CCCCc1ccc(NC(=O)Cn2c(=O)c(N3CCCCC3)c(N)n(C)c2=O)cc1	1.2	-2.0	-0.4	/	-0.2	0.3
O=C(NCCc1c[nH]c2ccccc12)c1[nH]c(C(F)(F)F)nc1-c1ccccc1	/	3.2	-0.8	/	0.8	-0.8
CC(=O)NCC1(c2ccccc2)CCN(CCCC(=O)c2ccc(F)cc2)CC1	1.5	0.1	-1.0	/	0.2	0.3
Oc1ccc(Cl)cc1-c1cc(-c2ccccc2)n[nH]1	1.2	10.9*	0.7	-2.4	5.7*	0.5
Cn1c(=O)c(C(=O)NNC(=O)c2ccccc2F)c(O)c2ccccc21	-0.5	2.8	0.1	/	3.3	-0.2
C/C(=C\C(=O)N1CCc2ccccc21)C(=O)O	4.3*	0.7	-0.1	-1.8	2.9	-0.5
CC(=C1C(=O)c2ccccc2C1=O)N1CCc2ccccc2C1	0.5	3.5	-0.7	-0.7	5.7*	0.7
O=C(Nc1ccc(CN2CCOCC2)cc1)c1ccc2ccccc2c1	0.4	13.0*	-0.5	/	1.9	2.3
C=CCN1C=C2C(=O)C(C)(OC(=O)C3CCCC3)C(=O)C=C2C=C1c1ccsc1 (centres undefined)	1.0	6.0	1.4*	/	4.3	0.6
Cc1cc(Cl)ccc1OCCn1cncn1	-0.3	3.7	-0.4	1.3	6.0*	-0.2
CC1=NN(C(=O)CSCc2ccccc2)C(O)(c2ccccc2)C1 (centres undefined)	2.5	-0.3	-1.0	2.8	0.1	0.1
CN(C)c1ccc(C(C(=O)NCc2ccccc2)N(Cc2cccnc2)C(=O)c2snc(C(N)=O)c2N)cc1 (centres undefined)	-2.8	-3.6	-0.7	/	-2.5	-1.0
CCc1ccc2oc(-c3ccc(NC(C)=O)cc3)nc2c1	3.0	10.8*	1.1*	/	5.8*	1.8
Cc1cc(C)cc(N(CCC#N)C(=O)CSc2nc3ccccc3c(=O)[nH]2)c1	0.1	-3.0	-1.3	/	1.3	-0.3
